Compound activity: PubChem, National Center for Advancing Translational Sciences (NCATS)
L3MBTL1 inh: inhibitors of human L3MBTL1; AlphaScreen L3MBTL1–H3K9me1 peptide binding; Potency, µM (highest dose often 57.1 µM), without a hit: at the top dose activity, negative = inhibition, most hits filed as inhibitors; 230,000 tested, 0.66% active; AID 485360; also: nearly all actives have a fitted effect of over 60% in size
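L3MBTL1 50 nM + b-AHA-H3(1-15)K9me1 75 nM, 30 min RT; compound added, 30 min RT; streptavidin donor/Ni-chelate acceptor beads 10 ug/mL each final, 30 min RT dark; AlphaScreen read.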
RECQ1 helicase: blocks DNA unwinding by human RECQ1 | P46063 | RECQ1 DNA unwinding, red fluorescence kinetic read | Potency, µM (series often up to 57.3 µM), for inactives: top-dose activity, negative = inhibition, usual class: inhibitors | 240,000 tested, 0.54% active | AID 2549;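 also: plate controls were vehicle for no effect and no enzyme for full effect; nearly all actives have a fitted effect of over 30% in size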
Target sequence (P46063 whole entry, looked up): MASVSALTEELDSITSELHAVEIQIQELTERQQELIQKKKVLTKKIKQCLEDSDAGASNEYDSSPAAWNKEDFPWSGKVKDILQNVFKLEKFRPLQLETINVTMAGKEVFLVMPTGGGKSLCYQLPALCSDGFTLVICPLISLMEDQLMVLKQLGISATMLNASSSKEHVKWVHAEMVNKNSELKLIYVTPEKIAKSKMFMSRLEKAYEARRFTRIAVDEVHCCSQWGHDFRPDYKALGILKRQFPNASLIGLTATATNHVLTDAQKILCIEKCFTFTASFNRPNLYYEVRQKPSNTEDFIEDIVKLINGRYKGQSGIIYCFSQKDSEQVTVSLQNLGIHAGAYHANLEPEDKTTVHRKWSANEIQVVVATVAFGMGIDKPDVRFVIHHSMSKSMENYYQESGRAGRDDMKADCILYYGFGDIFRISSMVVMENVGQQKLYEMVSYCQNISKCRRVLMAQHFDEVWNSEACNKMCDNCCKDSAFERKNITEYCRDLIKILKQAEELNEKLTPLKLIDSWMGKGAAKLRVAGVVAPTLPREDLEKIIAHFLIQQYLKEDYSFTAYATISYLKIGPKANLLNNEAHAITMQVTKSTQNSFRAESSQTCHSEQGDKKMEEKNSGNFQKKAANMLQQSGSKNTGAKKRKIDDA
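RECQ1T1 50 nM; forked duplex (20 bp + 30-nt ss tails) 200 nM, ATP 2 mM final; pH 8.0, 2 mM MgCl2, 2.5 ug/ml poly(dI-dC); 15 min compound preincubation; discontinuous kinetic read over 2 h at RT.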
APE1 inh: inhibitors of human APE1 endonuclease | recombinant APE1, TAMRA/BHQ-2 abasic DNA cleavage fluorescence | 350,000 tested, 0.35% active | Potency, µM (series often up to 65.8 µM), for inactives: at the top dose activity change, negative = inhibition, usual class: inhibitors | AID 2517;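 also: plate controls were vehicle for no effect and reference inhibitor for full effect; nearly all actives have a fitted effect of over 55% in size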
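Step 1: APE1 (0.75 nM) with compound, 15 min RT. Step 2: add 50 nM fluorophore/quencher THF duplex. Step 3: three fluorescence reads 60 s apart (525/598 nm); read 3 minus read 1 = reaction progress.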
BLM helicase inh: Bloom syndrome helicase (human) inhibition; AID 2528; Potency, µM (series often up to 56.1 µM), inactives show at the top dose activity change, negative = inhibition, usual class: inhibitors; 350,000 tested, 0.2% active; P54132; recombinant BLM DNA unwinding, fluorescence dequenching;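 also: plate controls were vehicle for no effect and no enzyme for full effect; nearly all actives have a fitted effect of over 35% in size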
KDM4E inh: blocks human JMJD2E demethylase activity; B2RXH2; JMJD2E catalytic domain, FDH-coupled NADH fluorescence (FDH is formaldehyde dehydrogenase); 230,000 tested, 1.6% active; Potency, µM (highest dose often 57.1 µM), for the others: top-dose activity change, negative = inhibition, most hits filed as inhibitors; active = well fitted inhibition curve with a large enough effect, not every such curve was filed as active; inconclusive = small, poorly fitted or top-dose-only effect, or another doubt; inactive = no such curve, though single readings can be large or run the other way;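 also: 0% = wells with enzyme and -100% = buffer wells without enzyme; nearly all actives have a fitted effect of over 50% in size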
TDP1 inh: TDP1 (human) enzyme inhibition. Q9NUW8. recombinant TDP1, AlphaScreen DNA substrate cleavage. Potency, µM (top dose mostly 130 µM), without a hit: at the top dose activity change, negative = inhibition, usual class: inhibitors. 350,000 tested, 0.28% active; also: nearly all actives have a fitted effect of over 40% in size
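Recombinant E. coli-expressed Tdp1 (1 nM) preincubated with compound 15 min at RT, then 5'-biotin/3'-phosphotyrosine-FITC DNA substrate (15 nM) added for 5 min. AlphaScreen beads (10 ug/ml) added, 10 min RT; tyrosine-FITC cleavage read as signal loss.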
* = called active by the depositor; i = inactive; ? = inconclusive; nt = no result given; [ ] = remark or other dose. This excerpt belongs to a sample that is enriched for hits. Unless noted, calls follow the shape of the dose curve; as a rule, active = well fitted curve in the direction sought with a large enough effect; inconclusive = small, poorly fitted or top-dose-only effect, or another doubt; inactive = no such curve, though single readings can be large; an effect the other way counts as inactive or inconclusive. Unless noted, % is scaled to controls: 0 for no effect and ±100 for the full control effect; potency is read from the fitted curve at half-maximal effect.

SMILES | L3MBTL1 inh | RECQ1 helicase | APE1 inh | BLM helicase inh | KDM4E inh | TDP1 inh
O=C(O)c1ccc(N2CCCCC2)cc1 | nt | -17.3% | 11.2% | -1.2% | -1.7% | 8.7%
O=C(Nc1cccc(C(F)(F)F)c1)c1ccc2nc(-c3ccco3)c(-c3ccco3)nc2c1 | nt | i | 14.0% | ? | 14.1µM* | -4.9%
CCOC(=O)c1c(NC(=O)C2CC(Cl)=CCC2C(=O)O)sc2c1CCCCC2 (centres undefined) | nt | nt | -23.4% | -5.0% | nt | 22.4µM*
CC[n+]1c(C)n(C)c2cc(S(=O)(=O)N(C)C)ccc21 | 6.3% | -1.5% | 0.0% | -1.7% | 10µM* | 0.0%
COc1ccc(O)c(/C=N/NC(=O)CSc2nnc(C)n2-c2ccccc2)c1 | 4.3% | -2.6% | -0.8% | 0.3% | 22.4µM* | 4.1%
O=C(Nc1cccnc1Cl)c1cc(-c2ccc(O)cc2)on1 | nt | nt | 9.7% | -10.0% | nt | 50.1µM*
CCCCN(C(=O)CN1CC(C)OC(C)C1)c1c(N)n(CC(C)C)c(=O)[nH]c1=O (centres undefined) | 3.3% | -4.9% | 17.6% | 3.0% | 8.7% | 5.5%
COc1ccc(C(=O)N/N=C(\C)c2ccc3c(c2)C2C=CCC2C(c2ccccc2)N3)cc1 (centres undefined) | -14.3% | -3.8% | 7.6% | -9.0% | 20µM* | -5.3%
O=C1CCCC2=C1C1(CCCC1)N=C(Nc1nc3ccccc3n1Cc1ccccc1)N2 | nt | nt | nt | nt | nt | 0.8%
Cc1cccc(C)c1NC(=O)CN1CCN(C(=O)c2ccc(OCc3cn4ccccc4n3)cc2)CC1 | -11.2% | nt | -14.4% | nt | nt | 44.7µM*
COc1cc2cc(CNc3ccccc3)c(=O)n(CC(=O)Nc3cc(C)cc(C)c3)c2cc1OC | nt | nt | nt | -11.8% | nt | 8.5%
O=C(O)c1cccc(-c2noc(-c3ccccc3F)n2)c1 | nt | nt | nt | 2.4% | nt | 0.8%
Cc1cc(C)n(CCC(=O)N/N=C/c2ccccc2O)n1 | -3.5% | 0.8% | ? | -7.9% | -7.9% | -6.9%
O=C(NCc1ccc(F)cc1)c1c2c(nc3ccccc13)CCC2 | ? | ? | -8.1% | -23.8% | ? | -8.3%
Cn1nc2c(c1C(=O)N1CCCC(C(=O)c3cc(F)ccc3F)C1)CCCC2 (centres undefined) | 0.9% | 12.4% | 3.8% | -1.1% | 9.5% | nt
CSc1ccc(C=NNc2ccc(S(=O)(=O)Nc3ccccc3C(=O)O)cc2[N+](=O)[O-])cc1 | 20µM* | nt | 8.44µM* | nt | nt | -18.0%
O=C(Cn1c(=O)n(Cc2ccco2)c(=O)c2c3c(sc21)CCCC3)Nc1ccccc1 | -10.0% | -14.2% | -2.7% | -14.2% | -0.2% | 2.1%
c1ccc(-c2cn3c(n2)-c2ccccc2C3)cc1 | -10.8% | -10.6% | 10.8% | 6.1% | 3.16µM* | 5.4%
COc1cc(-c2oc3cc(O)cc(O)c3c(=O)c2O[C@@H]2O[C@H](CO)[C@@H](O)[C@H](O)[C@H]2O)cc(OC)c1O | nt | 11.0% | 15.5% | 4.6% | nt | 14.1%
O=C(CN1C(=O)COc2ccc(S(=O)(=O)Nc3ccccc3)cc21)NCc1ccccc1Cl | nt | nt | nt | -3.9% | nt | 5.6%
